Measurements from PubChem BioAssay.
Activity calls are given as the source filed them.

How the values were obtained:
[1] = binders of probe aFSTL3 on microarray, primary screen, stem cell growth factor project, biochemical, small-molecule microarray, fluorescence 635/667 (AID 1064); conditions: higher = more signal;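 further: measures binding of the biotinylated anti-FSTL3 antibody to printed compounds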
[2] = binders from COS7 lysate, DM2A8 probe, primary screen, torsin A project, cell lysate, small-molecule microarray, fluorescence 635/667 (AID 1065); conditions: higher = more signal, COS7 lysate expressing mutant human TOR1A
[3] = binders of probe aFGF2 on microarray, primary screen, stem cell growth factor project, biochemical, small-molecule microarray, fluorescence 635/667 (AID 1067); conditions: higher = more signal;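 further: measures binding of biotinylated aFGF2 protein to printed compounds on slides; z-score merges feature fluorescence and signal-to-noise across triplicate slides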
[4] = binders of probe aFGF10 on microarray, primary screen, stem cell growth factor project, biochemical, small-molecule microarray, fluorescence 635/667 (AID 1071); conditions: higher = more signal;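 further: score merges 667 nm spot intensity and signal to noise from triplicate slides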
[5] = molecular target: Neurogenic locus notch homolog protein 2 (Homo sapiens) (UniProt Q04721); assay: Notch2 binders on small-molecule microarrays, primary screen, biochemical, small-molecule microarray, 635 nm fluorescence, stem cell growth factors (AID 1073); conditions: Notch2 binding, higher = more signal
Chain of Neurogenic locus notch homolog protein 2 (Homo sapiens) (Q04721 whole entry, looked up, canonical isoform): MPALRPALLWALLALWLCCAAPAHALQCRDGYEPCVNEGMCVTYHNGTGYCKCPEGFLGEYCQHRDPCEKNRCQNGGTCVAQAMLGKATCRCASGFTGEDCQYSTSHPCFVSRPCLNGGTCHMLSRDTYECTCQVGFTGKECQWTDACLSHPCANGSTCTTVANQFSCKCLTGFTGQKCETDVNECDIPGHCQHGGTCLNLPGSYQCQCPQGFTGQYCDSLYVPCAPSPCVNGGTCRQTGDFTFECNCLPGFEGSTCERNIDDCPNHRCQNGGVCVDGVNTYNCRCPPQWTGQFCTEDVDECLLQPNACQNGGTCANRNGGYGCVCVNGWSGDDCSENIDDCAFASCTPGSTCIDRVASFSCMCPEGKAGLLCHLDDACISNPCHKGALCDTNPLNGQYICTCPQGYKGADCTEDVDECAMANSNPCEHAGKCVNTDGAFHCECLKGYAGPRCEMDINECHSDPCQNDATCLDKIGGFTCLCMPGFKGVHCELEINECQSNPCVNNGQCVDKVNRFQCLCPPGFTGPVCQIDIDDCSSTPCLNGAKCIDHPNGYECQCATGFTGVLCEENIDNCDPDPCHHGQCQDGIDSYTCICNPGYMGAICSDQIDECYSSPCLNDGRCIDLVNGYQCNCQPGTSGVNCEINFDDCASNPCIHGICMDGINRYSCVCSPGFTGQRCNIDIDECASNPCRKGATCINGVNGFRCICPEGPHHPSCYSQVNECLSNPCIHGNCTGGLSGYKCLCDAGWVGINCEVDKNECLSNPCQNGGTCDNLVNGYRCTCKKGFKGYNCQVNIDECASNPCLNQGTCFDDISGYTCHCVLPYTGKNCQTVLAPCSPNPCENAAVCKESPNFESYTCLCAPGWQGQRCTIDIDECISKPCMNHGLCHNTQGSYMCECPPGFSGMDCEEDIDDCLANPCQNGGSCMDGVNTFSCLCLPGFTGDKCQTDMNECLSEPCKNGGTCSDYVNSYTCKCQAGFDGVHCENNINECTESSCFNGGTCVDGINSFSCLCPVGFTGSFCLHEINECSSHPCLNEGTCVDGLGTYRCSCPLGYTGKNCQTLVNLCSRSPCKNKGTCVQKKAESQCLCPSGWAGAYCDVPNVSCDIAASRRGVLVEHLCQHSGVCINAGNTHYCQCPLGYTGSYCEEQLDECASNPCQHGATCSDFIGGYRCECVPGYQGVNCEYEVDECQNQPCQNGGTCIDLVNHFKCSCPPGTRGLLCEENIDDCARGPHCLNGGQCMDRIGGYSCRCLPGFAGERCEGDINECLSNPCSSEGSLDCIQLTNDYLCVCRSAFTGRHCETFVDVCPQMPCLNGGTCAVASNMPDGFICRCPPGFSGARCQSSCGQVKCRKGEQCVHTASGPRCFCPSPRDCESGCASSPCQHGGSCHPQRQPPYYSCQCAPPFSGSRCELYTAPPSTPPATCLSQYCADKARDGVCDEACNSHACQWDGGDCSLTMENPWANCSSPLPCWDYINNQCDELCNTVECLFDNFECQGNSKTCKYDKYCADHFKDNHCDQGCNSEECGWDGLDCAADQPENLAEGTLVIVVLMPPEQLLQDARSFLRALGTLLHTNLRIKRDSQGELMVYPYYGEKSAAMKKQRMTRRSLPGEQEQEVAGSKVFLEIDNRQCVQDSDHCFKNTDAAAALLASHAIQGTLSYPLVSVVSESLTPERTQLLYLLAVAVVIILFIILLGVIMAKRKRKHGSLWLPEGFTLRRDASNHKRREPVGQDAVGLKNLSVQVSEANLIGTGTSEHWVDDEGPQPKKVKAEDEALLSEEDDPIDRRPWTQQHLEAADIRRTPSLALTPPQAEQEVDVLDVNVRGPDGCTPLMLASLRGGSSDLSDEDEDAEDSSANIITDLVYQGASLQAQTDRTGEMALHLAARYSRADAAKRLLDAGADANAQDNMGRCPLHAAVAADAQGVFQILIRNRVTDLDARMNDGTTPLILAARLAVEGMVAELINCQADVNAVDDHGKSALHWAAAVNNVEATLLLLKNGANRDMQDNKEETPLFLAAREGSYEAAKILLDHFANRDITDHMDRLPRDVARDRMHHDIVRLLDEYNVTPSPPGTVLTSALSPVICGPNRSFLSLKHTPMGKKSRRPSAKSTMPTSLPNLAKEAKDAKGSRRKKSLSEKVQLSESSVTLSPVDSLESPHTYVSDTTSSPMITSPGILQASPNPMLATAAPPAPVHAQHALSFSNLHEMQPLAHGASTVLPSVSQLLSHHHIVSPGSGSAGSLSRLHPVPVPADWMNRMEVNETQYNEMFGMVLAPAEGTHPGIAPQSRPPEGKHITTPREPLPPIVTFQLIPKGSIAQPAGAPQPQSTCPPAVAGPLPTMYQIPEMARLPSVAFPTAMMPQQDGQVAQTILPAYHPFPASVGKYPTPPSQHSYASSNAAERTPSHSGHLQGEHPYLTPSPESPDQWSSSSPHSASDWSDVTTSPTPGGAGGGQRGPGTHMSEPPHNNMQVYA

[6] = molecular target: Pro-neuregulin-1, membrane-bound isoform (Homo sapiens) (UniProt Q02297); assay: NRG1 binders on small-molecule microarrays, primary screen, psychiatric disease protein project, biochemical, small-molecule microarray, fluorescence 635/667 (AID 1075); conditions: NRG1 binding, 635 nm fluorescence, higher = more signal;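 further: score combines 667 nm spot fluorescence with signal to noise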
Chain of Pro-neuregulin-1, membrane-bound isoform (Homo sapiens) (Q02297 whole entry, looked up, the tested form may be a part, canonical isoform): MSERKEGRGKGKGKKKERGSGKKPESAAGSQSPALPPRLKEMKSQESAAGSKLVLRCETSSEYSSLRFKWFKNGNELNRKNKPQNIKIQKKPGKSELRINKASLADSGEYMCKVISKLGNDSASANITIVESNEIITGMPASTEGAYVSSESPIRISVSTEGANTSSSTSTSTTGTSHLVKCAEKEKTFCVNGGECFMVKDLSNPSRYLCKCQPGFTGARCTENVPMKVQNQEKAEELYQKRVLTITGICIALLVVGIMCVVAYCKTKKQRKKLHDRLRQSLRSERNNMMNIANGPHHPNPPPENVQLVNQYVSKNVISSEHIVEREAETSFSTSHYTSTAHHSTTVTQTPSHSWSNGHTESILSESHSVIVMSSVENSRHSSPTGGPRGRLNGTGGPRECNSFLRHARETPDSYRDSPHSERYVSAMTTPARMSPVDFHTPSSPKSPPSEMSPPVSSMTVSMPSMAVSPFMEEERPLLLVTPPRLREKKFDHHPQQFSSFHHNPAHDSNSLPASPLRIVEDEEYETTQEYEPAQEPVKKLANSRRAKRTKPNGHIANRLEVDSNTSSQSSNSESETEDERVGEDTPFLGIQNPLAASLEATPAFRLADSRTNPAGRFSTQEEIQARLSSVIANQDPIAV

[7] = system: Neuregulin-1 EGF-like domain; assay: binders of neuregulin-1 EGF-like domain, primary screen, biochemical, small-molecule microarray, 635 nm fluorescence (AID 1081); conditions: small-molecule microarray binding, higher = more signal;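 further: binding of the protein to compounds printed on small-molecule microarray slides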
[8] = FRG1 promoter luciferase signal modulators, primary screen, FRG1 inhibition for FSHD, cell-based, C2C12 myotubes, firefly/Renilla luciferase, luminescence (AID 1084); conditions: higher = more signal, called active from +8 up or from −8 down
[9] = binders of probe aFST on microarray, primary screen, stem cell growth factor project, biochemical, small-molecule microarray, fluorescence 635/667 (AID 1086); conditions: higher = more signal;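 further: score merges 667 nm fluorescence with signal-to-noise of each printed compound spot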
[10] = binders of probe aHhip on microarray, primary screen, stem cell growth factor project, biochemical, small-molecule microarray, fluorescence 635/667 (AID 1087); conditions: higher = more signal;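 further: score merges spot fluorescence at 667nm with spot signal to noise ratio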

Row | Structure (SMILES) | composite z-score [1] | composite z-score [2] | composite z-score [3] | composite z-score [4] | composite z-score [5] | composite z-score [6] | composite z-score [7] | z-score [8] | composite z-score [9] | composite z-score [10]
1 | C[C@@H]1CC[C@H]2C(=O)N3[C@@H](CC[C@@H](C)[C@@H]3c3cccc(N4CCOCC4)c3)C(=O)N2[C@H]1c1cccc(Br)c1 | -0.0356 | 0.237 | -0.108 | 0.528 | 0.263 | 0.942 | 0.987 | -0.649 (inactive) | 0.166 | 0.0373
2 | NC(=O)NCC#Cc1ccc2c(c1)[C@]1(C(=O)N2)[C@H](C(=O)N2CCCCCCC2)[C@H]2C(=O)O[C@H](c3ccccc3)[C@H](c3ccccc3)N2[C@@H]1c1ccccc1OCCO | 3.86 | 2.03 | 0.876 | 0.921 | 1.43 | 1.92 | 0.589 | 0.423 (inactive) | 3.38 | 0.526
3 | COc1ccc(CCNC(=O)[C@@]2(c3ccc([N+](=O)[O-])cc3)CC(=O)N(C(C)C)[C@@H]2c2ccc(CO)cc2)cc1 | 0.988 | -0.716 | -0.116 | -0.94 | -1.38 | 1.57 | 0.987 | -1.39 (inactive) | -0.529 | -0.265
4 | C=C(CCCC)C(=O)CC[C@@H](OC(=O)c1cccnc1)c1cccc(OCCO)c1 | 0.116 | 0.908 | 0.0766 | 1.07 | -0.552 | 0.544 | 0.586 | 0.197 (inactive) | 0.344 | -0.0645
5 | Cc1ccc(N2C(=O)c3ccccc3[C@@H](C(=O)NCC(F)(F)F)[C@@H]2c2ccc(CO)cc2)nc1 | 1.83 | -1.33 | -0.195 | -1.11 | -2.11 | 1.15 | 1.26 | -0.307 (inactive) | -0.869 | -0.539
6 | CCOC(=O)C1=CC[C@@H](c2ccccc2)N(S(=O)(=O)c2ccc(C)cc2)[C@H]1C | -0.386 | 1.09 | 0.0257 | 1.11 | 1.59 | 1.45 | 1.12 | -2.8 (inactive) | 0.691 | -0.0994
7 | CO[C@H]1O[C@H](CO)[C@@H](OC(=O)Nc2ccccc2)[C@H](OC(=O)Nc2ccc3c(c2)OCO3)[C@@H]1OC(=O)Nc1ccc2c(c1)OCO2 | 0.304 | 1.66 | -0.0784 | 0.158 | 0.288 | 1.77 | 1.29 | 2.25 (inactive) | 0.474 | -0.191
8 | COc1cccc([C@@H]2[C@@H](C)CC[C@H]3C(=O)N(C)[C@@H](C(C)C)C(=O)N23)c1 | -0.413 | 0.353 | -0.174 | 0.391 | 0.188 | 0.0253 | 0.475 | 0.056 (inactive) | -0.0409 | 0.154
9 | C#CCCCON=C1C[C@@H](O)[C@@H](O)[C@@H]2[C@@H]3C(=O)N(Cc4ccc5c(c4)OCO5)C(=O)[C@@H]3CC[C@@H]12 | -0.158 | -0.022 | -0.0684 | 0.456 | 0.204 | 0.166 | 0.562 | -0.177 (inactive) | 0.351 | 0.0695
10 | CO[C@]12C=C(Br)[C@@H](C[C@@H]1c1ccccc1)[C@@]1(CO1)C2=O | -0.407 | 0.215 | -0.0336 | 0.229 | 0.308 | -0.115 | -0.356 | -0.358 (inactive) | 0.0254 | 0.0274
11 | C[C@H]1COC(=O)[C@@H]2CCCN2C(=O)[C@@H](C)COC(=O)[C@@H]2CCCN2C1=O | -0.295 | 0.491 | -0.163 | 0.0646 | 0.415 | -0.567 | -0.436 | -3.16 (inactive) | -0.041 | -0.134
12 | C=CCNC(=O)[C@@H]1[C@H]2C(=O)O[C@H](c3ccccc3)[C@H](c3ccccc3)N2[C@H](c2ccc(OCCO)cc2)[C@@]12C(=O)N(C(=O)OCCOC)c1ccc(C#CC3(O)CCCCCC3)cc12 | 1.33 | 1.16 | 0.126 | 0.552 | 1.42 | 0.508 | 1.03 | 0.132 (inactive) | 0.624 | -0.322
13 | CC(=O)Nc1ccc([C@H]2[C@H](C)CC[C@H]3C(=O)N4[C@@H](CC[C@@H](C)[C@@H]4c4ccc(NC(C)=O)cc4)C(=O)N32)cc1 | -0.508 | 0.482 | -0.1 | 0.908 | 0.68 | 0.566 | 1.1 | 0.103 (inactive) | 0.0863 | 0.132
14 | CCN1C(C)=C(C(=O)OC)[C@@H](c2ccccc2)N2C(=O)[C@@]3(C(=O)OC)O[C@@]12[C@@H]1C(=O)N(C)C(=O)[C@@H]13 | -0.217 | 0.139 | -0.0125 | 0.735 | 0.949 | 0.825 | 1.18 | -1.36 (inactive) | 0.264 | -0.0994
15 | COC(=O)C(CC#Cc1ccc2c(c1)[C@]1(C(=O)N2)[C@H](C(=O)N2CCCCCCC2)[C@H]2C(=O)O[C@H](c3ccccc3)[C@H](c3ccccc3)N2[C@@H]1c1ccc(O)cc1)C(=O)OC | 0.565 | -1.17 | -0.167 | -0.542 | -1.07 | -0.712 | -0.466 | 1.65 (inactive) | -0.137 | -0.306
16 | C#C[C@H](O[Si](C#Cc1ccccc1)(C(C)C)C(C)C)c1ccccc1 | -0.16 | -0.232 | -0.0956 | 0.125 | -0.677 | -0.328 | -0.305 | 1.15 (inactive) | -0.649 | -0.233
17 | CCC1=C2CN(Cc3ccccc3Br)[C@@H]([C@@H](O)Cc3ccccc3)C2C=CCC1 (stereo not given in full) | -0.525 | -0.12 | -0.0858 | 0.528 | 0.814 | 0.421 | 0.817 | -1.83 (inactive) | 0.788 | 0.0881
18 | Cc1ccc(S(=O)(=O)N[C@H]2COC(=O)CC=C[C@H](C)COC(=O)N[C@@H](C)C(=O)CC=C[C@@H]2C)cc1 | -0.667 | 1.16 | -0.22 | 0.168 | -0.0113 | -0.195 | 0.527 | 0.502 (inactive) | 0.0218 | 0.0053
19 | CC(C)N1CC=CC23O[C@@H]4/C=C\CCCOC(=O)C4[C@H]2C(=O)N(CCCCCO)[C@@H]3C1=O (stereo not given in full) | 0.378 | 2.29 | -0.226 | -1.52 | -2.17 | 1.16 | 0.665 | 0.561 (inactive) | -0.729 | 0.0176
20 | CN1CCC(CCCO)=CC1C1CC1 (stereo not given) | -0.389 | 1.39 | -0.199 | -0.856 | -1.13 | -0.345 | 0.743 | -0.901 (inactive) | -0.287 | -0.251
21 | C=CC[C@]1(C(=O)O)N=C(c2ccc(OCCCO)cc2)O[C@H]1c1ccccc1 | 1.03 | -0.269 | -0.0985 | -0.2 | -0.0704 | 1.87 | 1.12 | 0.197 (inactive) | 0.0226 | -0.169
22 | CC[C@@H]1C=C(C(=O)O)[C@H](c2ccccc2)N1S(=O)(=O)c1ccc([N+](=O)[O-])cc1 | 0.0455 | -0.0271 | -0.0669 | 0.223 | 0.989 | 1.86 | 1.08 | -2.22 (inactive) | 0.13 | -0.0831
23 | O=C1c2ccccc2[C@](Cc2ccccc2I)(C(=O)NCc2ccccc2)[C@H](c2ccc(CO)cc2)N1Cc1ccccc1C(F)(F)F | 0.988 | 0.077 | -0.131 | -0.787 | -1.28 | 0.385 | -0.56 | -1.98 (inactive) | -0.318 | -0.134
24 | COCCOC(=O)N1C(=O)[C@@]2(c3cc(C#CCNC(N)=O)ccc31)[C@H](c1ccc(OCCO)cc1)N1[C@H](c3ccccc3)[C@H](c3ccccc3)OC(=O)[C@H]1[C@@H]2C(=O)Nc1nc2ccccc2s1 | 1.02 | 0.208 | -0.0399 | 0.371 | -0.97 | 0.396 | -0.757 | 3.98 (inactive) | 0.98 | 0.136
25 | COCCOC(=O)N1C(=O)[C@@]2(c3cc(C#CC4=CCCCC4)ccc31)[C@H](C(=O)NC[C@H](O)c1ccccc1)[C@H]1C(=O)O[C@H](c3ccccc3)[C@H](c3ccccc3)N1[C@@H]2c1ccccc1OCCO | 0.462 | 0.333 | 0.126 | 0.467 | 1.15 | 0.616 | 1.09 | -0.0011 (inactive) | 0.881 | 0.259
26 | COC(=O)Cn1c(C(=O)N2CCCC2)cc2c1C[C@H]1CN(C(=O)c3ccccc3)[C@@](Cc3ccccc3)(C(=O)OC)[C@@H]21 | 0.0841 | -0.0841 | 0.0915 | 0.381 | 1.56 | 1.96 | 1.17 | 1.07 (inactive) | 0.76 | -0.119
27 | CO[C@H]1COC(=O)[C@@H](C)COC(=O)[C@H](Cc2ccccc2)NC(=O)CC=C[C@H]1C | -0.678 | 0.995 | -0.107 | 0.131 | -0.26 | -0.323 | -0.703 | -0.117 (inactive) | 0.267 | 0.0216
28 | C=CC(=O)O[C@@H](Cc1ccccc1)[C@H]1C2C=CCCC=C2CN1Cc1cccc(Cl)c1 (stereo not given in full) | 0.32 | -0.32 | -0.123 | -0.682 | -0.657 | -0.518 | -1.2 | -1.44 (inactive) | -0.254 | 0.176
29 | COC(=O)C[C@H]1O[C@]2(C(=O)N(C)c3ccccc32)[C@@H](C)[C@@H]1[Si](C)(C)c1ccc(OC)cc1 | -0.352 | 0.0371 | -0.005 | 0.791 | 0.146 | 0.367 | 1.06 | -2.07 (inactive) | 0.673 | -0.0645
30 | COc1cc(Cc2cc3c(c(CCc4ccccc4)n2)[Si](C(C)C)(C(C)C)OC3)cc(OC)c1OC | -0.0934 | -0.0736 | -0.146 | -0.108 | -0.0899 | -0.35 | -0.233 | 0.311 (inactive) | 0.337 | -0.0672
